GLS inh = glutaminase GLS (human) inhibition; 0.21% of 410,000 active; Potency, µM (titrated, usually from 45.5 µM), for inactives: at the highest dose activity change, negative = inhibition, hits mostly inhibitors; O94925; GLS enzymatic activity, qHTS titration; AID 624170; further: on the % scale 0 is the no-effect control and ±100 the full control effect
Target sequence (O94925 whole entry, looked up): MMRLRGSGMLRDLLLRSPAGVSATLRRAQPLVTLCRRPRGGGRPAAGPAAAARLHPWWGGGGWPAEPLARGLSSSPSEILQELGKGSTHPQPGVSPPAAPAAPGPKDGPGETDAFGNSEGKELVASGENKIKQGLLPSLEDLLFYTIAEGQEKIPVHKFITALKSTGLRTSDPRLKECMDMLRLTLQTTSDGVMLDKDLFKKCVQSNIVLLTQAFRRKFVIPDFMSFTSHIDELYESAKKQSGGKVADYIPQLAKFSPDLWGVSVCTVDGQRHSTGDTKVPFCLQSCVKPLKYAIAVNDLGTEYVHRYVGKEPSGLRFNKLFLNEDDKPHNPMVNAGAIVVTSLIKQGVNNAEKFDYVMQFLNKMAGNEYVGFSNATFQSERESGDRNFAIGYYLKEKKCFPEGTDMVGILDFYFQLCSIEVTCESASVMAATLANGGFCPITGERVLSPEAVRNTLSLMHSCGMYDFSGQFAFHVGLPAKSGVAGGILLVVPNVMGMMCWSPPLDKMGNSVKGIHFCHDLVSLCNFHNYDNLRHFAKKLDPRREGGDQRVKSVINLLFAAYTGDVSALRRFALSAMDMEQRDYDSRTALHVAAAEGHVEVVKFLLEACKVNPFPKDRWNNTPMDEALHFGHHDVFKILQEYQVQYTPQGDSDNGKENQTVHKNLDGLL
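Two-point fluorescence kinetic (t0, 30 min RT) for hKGA; glutamate detected via glutamate oxidase–HRP–Amplex Red. Substrate: 1 mM L-glutamine solution; buffer 45 mM KH2PO4, pH 8.2.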
JMJD2A Tudor inh = JMJD2A Tudor domain (human) inhibition; 4.4% of 390,000 active; Potency, µM (highest dose often 114 µM), without a hit: top-dose activity change, negative = inhibition, most hits filed as inhibitors; AID 504339; AlphaScreen JMJD2A-Tudor / H3K4me3 peptide binding; further: on the % scale 0 is the no-effect control and ±100 the full control effect; nearly all actives have a fitted effect of over 50% in size
BAZ2B block = BAZ2B (human) inhibition. Q9UIF8. AlphaScreen BAZ2B-H3K14Ac peptide displacement. Potency, µM (series often up to 114 µM), without a hit: at the top dose activity change, negative = inhibition, hits mostly inhibitors. 4.4% of 360,000 active. AID 504333; further: on the % scale 0 is the no-effect control and ±100 the full control effect; nearly all actives have a fitted effect of over 60% in size
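Compounds, titrated to a top concentration of 110 uM, were incubated 30 min at room temperature with preformed BAZ2B/acetyl-K14 H3 peptide complex (50 nM each). Proximity signal was measured by AlphaScreen after 20 min with beads.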
L3MBTL1 block = inhibitors of human L3MBTL1. Potency, µM (top dose mostly 57.1 µM), for the others: at the highest dose activity, negative = inhibition, usual class: inhibitors. 0.66% of 230,000 active. AlphaScreen L3MBTL1–H3K9me1 peptide binding. Q9Y468. AID 485360; further: on the % scale 0 is the no-effect control and ±100 the full control effect; nearly all actives have a fitted effect of over 60% in size
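Read-out is AlphaScreen signal from streptavidin donor and nickel chelate acceptor beads (10 ug/mL final each) bridging L3MBTL1 (50 nM) and biotinylated K9-monomethylated H3(1-15) peptide (75 nM), after 30 min compound exposure at room temperature.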
HP1b binding inh = inhibitors of HP1-beta chromodomain binding to methylated histone tails; P83916; AlphaScreen HP1-beta / biotin-H3K9me3 peptide binding; 0.56% of 390,000 active; Potency, µM (series often up to 114 µM), for inactives: at the highest dose activity change, negative = inhibition, actives largely listed as inhibitors; further: nearly all actives have a fitted effect of over 70% in size
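AlphaScreen: HP1-beta (50 nM) preformed 30 min with biotin-H3(1-18)K9me3 peptide (50 nM) in PBS pH 7.4, 0.01% Tween-20. Compound added for 30 min at RT, then streptavidin donor/nickel chelate acceptor beads (10 ug/mL) for 30 min.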
G9a inh = inhibitors of human histone lysine methyltransferase G9a | Q96KQ7 | G9a H3K9 monomethylation, AlphaScreen, 2 h | Potency, µM (titrated, usually from 102 µM), without a hit: at the highest dose activity, negative = inhibition, most hits filed as inhibitors | 8.8% of 350,000 active; further: on the % scale 0 is the no-effect control and ±100 the full control effect; nearly all actives have a fitted effect of over 75% in size
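G9a (20 nM) was preincubated 15 min with compound, then reacted 2 h at room temperature with 500 nM biotin-H3K9 peptide and 20 µM SAM. Monomethyl-H3K9 detected by AlphaScreen using anti-H3K9me1 antibody.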
The depositor's hits bear a star; u = inconclusive; x = no result given; ! = not confirmed by another sample; [ ] = another dose, or the depositor's remark. In the library only some 10% were active in any assay of this set; here they are far more common. The call rests on the fitted dose curve; in most records, active means well fitted curve in the direction sought with a large enough effect; inconclusive means small, poorly fitted or top-dose-only effect, or another doubt; inactive means no such curve, though single readings can be large; an effect the other way counts as inactive or inconclusive. Potency means the concentration at half of the fitted maximal effect.

SMILES	GLS inh	JMJD2A Tudor inh	BAZ2B block	L3MBTL1 block	HP1b binding inh	G9a inh
CC(=O)Nc1nc2ccccc2n1Cc1ccc(Cl)cc1	13%	1%[11.4 µM]	-10%	-2%	38%	44%[12.7 µM]
CC1=CC(C)(C)Nc2ccc(OC(=O)C(Cc3ccccc3)N3C(=O)c4ccccc4C3=O)cc21 (stereo not given)	-3%	u	u	-20%	u	u
O=C(Oc1ccc(Cl)c2cccnc12)N1CCOCC1	4%	-16%	-1%	3%	37%	2%[59 µM]
COc1cc(/C=C/C(=O)c2ccc(C)c([N+](=O)[O-])c2)cc(OC)c1O	23%	-26%	-25%	-2%	0%	45µM*
CC(Sc1nc(=O)cc(N)n1CCc1ccccc1)C(=O)Nc1ccccc1C#N (stereo not given)	-24%	-11%	-24%	x	33%	-22%[59 µM]
O=C(c1ccc(Cl)c(S(=O)(=O)N2CCCC2)c1)N1CCN(c2ccccc2)CC1	u	13µM*	-21%	-3%	u	-32%
COc1cc(/C=N/NC(=O)c2nnn(-c3nonc3N)c2C(C)C)ccc1O	-9%	-4%	-17%	x	16%	-7%
CCCCn1c(N)c(N(CC(C)C)C(=O)c2ccc(-c3ccc([N+](=O)[O-])cc3)o2)c(=O)[nH]c1=O	0%	-11%	-2%	-6%	8%	40µM*
CCOc1ccc(N=C2NC(=O)S/C2=C\c2ccc(Cl)cc2)cc1	-2%	-32%	-2%	9%	34%	-11%[2.33 µM]
COc1ccc(-c2csc(N(CCCN3CCOCC3)C(=O)CCl)n2)cc1	-1%	u	u	2%	18%	35µM*
Brc1ccc(Nc2c3c(nc4nncn24)CCC3)cc1	-3%	-13%	5%	x	41%	-7%[59 µM]
COc1ccc(-c2cn3cccnc3n2)cc1NC(=O)c1cc(C)cc(C)c1	4%	-19%	-11%	x	7%[57 µM]	6%[59 µM]
COC(=O)Cc1[nH]n(-c2nc3ccccc3s2)c(=O)c1C(C)=Nc1ccc(Cl)cc1	10%	22µM*	25µM*	-12%	7%	-121%[59 µM]
C#CCOCCOCCOCCNc1nc(N2CCN(C(=O)[C@H](Cc3cc4ccccc4[nH]3)n3cc(C(N)CC(C)C)nn3)CC2)nc(N2CCN(C(=O)[C@H](CCC(=O)O)n3cc(C(N)[C@H](C)CC)nn3)CC2)n1 (stereo not given in full)	2%	56µM*	45µM*	-6%	13%	1%[12.7 µM]
Cc1cc(NC(=O)c2ccccc2)ncc1NC(=O)c1ccco1	-8%	-11%	-13%	1%	18%	25µM*
C=CC1=C(C(=O)O)N2C(=O)[C@@H](NC(=O)/C(=N\O)c3csc(N)n3)[C@H]2SC1 (stereo in doubt)	u	20µM*	x	x	5%	x
CC(C)C1COc2cc3oc(=O)ccc3cc2O1 (stereo not given)	x	x	x	x	x	-29%[2.33 µM]
C=CCn1c(CNS(=O)(=O)c2ccc(Cl)cc2)n[nH]c1=S	5%	28µM*	-13%	x	28%	32µM*
CC(C)NCc1cc(Br)ccc1OCc1ccccc1	2%	-5%	-1%	8%	34%	-37%
Cc1cc(NC(c2nnc(-c3ccccc3)o2)c2ccccc2F)ccc1Br (stereo not given)	13%	-7%	28%	x	85%	18%[59 µM]
COc1ccc(O[C@H]2C=C[C@@H](c3ccccc3)O[C@@H]2COC(=O)CC/C(C)=N/O[C@@H](C)CN2CCCCc3nc(C)c(C)cc32)cc1	x	x	-39%	-9%	x	35µM*
COc1cccc2c(=O)c3c(oc12)CCCC3	0%	x	x	x	x	x
Cc1ccc(O)c(N/C=C/C(=O)c2ccc(F)cc2)c1	20%	-14%	-4%	2%	48%	35µM*
COc1cccc(C(=O)Nc2cccc(C(=O)OCc3cc(=O)n4c(C)csc4n3)c2)c1	9%	-3%	-18%	x	20%	7%[59 µM]
C[C@H](NC(=O)c1nc[nH]c1C(=O)NCC(=O)OC(C)(C)C)C(=O)OC(C)(C)C	1%	-26%	u	x	23%	-45%[59 µM]
SMILES	GLS inh	JMJD2A Tudor inh	BAZ2B block	L3MBTL1 block	HP1b binding inh	G9a inh
Cc1ccc2nc(-c3cccc(SC4CCCCC4)c3)c(NC3CCCCC3)n2c1	18%	-29%	x	-3%	12%	x
CCOC(=O)C(C)N1C(=O)S/C(=C\c2ccc(-c3ccccc3C(=O)O)o2)C1=O (stereo not given)	13µM*	22µM*	25µM*	x	u	10µM*
Cc1ccc(NS(=O)(=O)c2cccc(C(=O)O)c2)cc1C	x	-11%	x	x	x	x
COc1ccc(OC)c(NC(=O)C2Cc3ccccc3CN2S(=O)(=O)c2ccc(F)cc2)c1 (stereo not given)	1%	-12%	-12%	x	29%	-32%[59 µM]
CS(=O)(=O)c1ccccc1-c1nnc(NC(=O)Cc2ccccc2)o1	6%	79µM*	25µM*	x	8%	u
Oc1ccc(O)c(/C(=N/Nc2ccccc2)c2ccccc2)c1	x	x	45µM*	x	x	1.3µM*
CCOC(=O)c1ccc(-n2c(N)c(C(=O)NCc3ccco3)sc2=S)cc1	5%	25µM*	40µM*	-9%	16µM*	u
CC(O)CSc1nc2c(c(=O)[nH]c(=O)n2C)n1Cc1ccccc1 (stereo not given)	-2%	1%	5%	4%	57%	10%
NC(CSCc1ccccc1Cl)C(=O)O (stereo not given)	0%	-6%	u	-3%	42%	35µM*
C#CCOCCOCCOCCNc1nc(N2CCN(C(=O)[C@H](CCCCN)n3cc([C@@H](N)[C@H](C)CC)nn3)CC2)nc(N2CCN(C(=O)[C@H](CCC(=O)O)n3cc([C@@H](N)CCSC)nn3)CC2)n1	1%	79µM*	x	1%	16%	x
Cc1ccc(NC(=O)c2sc(=S)n(-c3cc(C)ccc3F)c2N)cc1	-21%	u	u	x	u	8.9µM*
CC(=O)N1c2ccccc2Sc2ccccc21	3%	-5%	6%	0%	16%	12%
COc1ccc(/C=C/C(=O)Nc2ccc3nc4c(c(Nc5ccccc5OC)c3c2)CCCC4)cc1	-6%	u	-38%	x	-8%	7.9µM*
CCOC(=O)C1CCN(S(=O)(=O)c2ccc(CC)cc2)CC1	u	40µM*	60%	45%	23%	51%[59 µM]
CCC(C)NC(=O)Cn1c(=O)n(-c2ccc(C)c(C)c2)c(=O)c2c3c(sc21)CCCCC3 (stereo not given)	3%	10%	1%	x	25%	5%[59 µM]
CCOC(=O)C(O)(NC(=O)c1cccnc1)C(F)(F)F (stereo not given)	1%	8%	-31%	x	52%	u
O=C(CCc1nnc2ccc(NCc3ccco3)nn12)N1CCN(c2ccccc2F)CC1	8%	u	71µM*	x	30%	x
COc1ccc(-c2nc(CN3CCC(C(=O)NCCCOC(C)C)CC3)c(C)o2)cc1OC	4%	-19%	-8%	x	27%	8.9µM*
C#CCOCCOCCOCCNc1nc(N2CCN(C(=O)[C@H](Cc3cc4ccccc4[nH]3)n3cc([C@@H](N)C(C)CC)nn3)CC2)nc(N2CCN(C(=O)[C@H](Cc3cc4ccccc4[nH]3)n3cc([C@@H](N)Cc4ccc(O)cc4)nn3)CC2)n1 (stereo not given in full)	x	x	11µM*	u	x	-7%[12.7 µM]
Fc1ccc(CNc2ncccn2)cc1	-1%	8%	4%	x	25%	-3%
